# Data: PubChem BioAssay (Tox21)
# Inconclusive results are not listed. Entries that show only a call come without a potency. Values without a mark were called inactive. The source made the active and inactive calls. Calls come from the whole dose curve; as a rule, active = well fitted activation curve with a large enough effect in the repeat runs; inconclusive = weak or mixed curves; inactive = flat fitted curve, though single readings scatter.
# Test: A CellTox Green Cytotoxicity Assay to monitor cytotoxicity in HEK293 cells - 24 hour (AID 1224875); note: nearly all actives have a fitted effect of over 45% in size
# Conditions: CellTox Green fluorescence; series mostly up to 76.8 µM
# Description: National Center for Advancing Translational Sciences [NCATS]
# NIH Chemical Genomics Center [NCGC]
# U.S. Environmental Protection Agency [EPA]
# National Institutes of Environmental Health Sciences [NIEHS]
# National Toxicology Program [NTP]
# Cell-based models are critical for drug discovery. Determining the natural cytotoxic effects resulting from test compounds is an essential research activity. A CellTox Green Cytotoxicity Assay to monitor cytotoxicity in real time of continues cell culture during 40 hours of the compound treatment was used to screen Tox21 10K library compounds in Hek293 cells. CellTox Green Cytotoxicity Assay is a nonlytic, homogeneous, biofluorescent method to measure cytotoxicity in cell culture after experimental manipulation. The assay system uses a proprietary asymmetric cyanine dye that is excluded from viable cells but preferentially stains the dead cell's DNA. […] Viable cells produce no appreciable increases in fluorescence. Therefore, the fluorescence signal produced by the binding interaction with dead cell DNA is proportional to cytotoxicity.
# The mixture of Hek293 cell suspension and reagents were dispensed at 600cells/6 ul/well in 1536-well tissue culture treated black solid bottom plates using a Multidrop dispenser. After the assay plates were incubated at a 37 C/5% CO2 incubator for 5 hours, 23 nL of compounds dissolved in DMSO, positive and negative controls was transferred to the assay plate by a pintool work station. The plates were incubated at 37 C for 40 hours. The fluorescence intensity were measured at 0h, 8h, 16h, 24h, 32h and 40h time points using ViewLux plate reader during compound treatment.
# Potency is the fitted concentration of half-maximal effect.
Compound,Potency,activity change
N#Cc1cc([N+](=O)[O-])ccc1N,inactive,–
O=S(=O)(C(Cl)(Cl)Cl)C(Cl)(Cl)Cl,21.9 µM (active),–
O=C1C(I)=CC(=C(c2cc(I)c(O)c(I)c2)c2ccccc2C(=O)O)C=C1I,inactive,–
OCC(c1ccc(Cl)cc1)c1ccc(Cl)cc1,24.5 µM (active),–
Clc1ccccc1-c1ccccc1Cl,35.2 µM (active),–
Cc1ccc2nc3sc(=O)sc3nc2c1,–,"-5.16% [at 15.8 µM, active compounds read high]"
CCN(CC)C(=O)Cl,inactive,–
Cc1cc(C)c(C(=O)P(=O)(c2ccccc2)c2ccccc2)c(C)c1,inactive,–
CNC(=O)Oc1cc(C)c(SC)c(C)c1,21.9 µM (active),–
Nc1ccc([N+](=O)[O-])cc1,49 µM (active),–
Cc1ccc(N(SC(F)(Cl)Cl)S(=O)(=O)N(C)C)cc1,17.4 µM (active),–
O=[N+]([O-])c1c(Cl)c(Cl)cc(Cl)c1Cl,49 µM (active),–
COc1cc(OC)c(OC)cc1C=O,inactive,–
Oc1c(I)cc(I)cc1I,inactive,–
Cc1nnc2n1-c1sc(CCc3ccc(CC(C)C)cc3)cc1C(c1ccccc1Cl)=NC2C (stereo not given),inactive,–
ClC1=C(Cl)[C@]2(Cl)[C@@H]3[C@@H](Cl)[C@H]4O[C@H]4[C@@H]3C1(Cl)C2(Cl)Cl,54.9 µM (active),–
COc1ccc(C(c2ccc(OC)cc2)C(Cl)(Cl)Cl)cc1,inactive,–
OC(Cc1ccccc1Cl)(Cn1[nH]cnc1=S)C1(Cl)CC1 (stereo not given),inactive,–
CC1COC(Cn2cncn2)(c2ccc(Oc3ccc(Cl)cc3)cc2Cl)O1 (stereo not given),inactive,–
CN1CSC(=S)N(C)C1,inactive,–
